# Experiments:
# Type in all cases: functional
# [1] = biological target: Solute carrier family 2, facilitated glucose transporter member 1 (Homo sapiens) (UniProt P11166); experiment: ST_JUDE_LEISH: Cytotoxicity at 2uM final concentration against transgenic Leishmania Mexicana promastigotes LmGLUT1 that are glucose transport deficient and complemented with the human glucose transporter GLUT1. Activity is measured by DNA content using SYBR green in vitro
# [2] = biological target: Hexose transporter 1 (Plasmodium falciparum) (UniProt O97467); experiment: ST_JUDE_LEISH: Cytotoxicity at 2uM final concentration against transgenic Leishmania Mexicana promastigotes LmPfHT that are glucose transport deficient and complemented with the Plasmodium falciparum hexose transporter. Activity is measured by DNA content using SYBR green in vitro
# [3] = biological target: Glucose transporter (Leishmania mexicana) (UniProt O61059); experiment: ST_JUDE_LEISH: Cytotoxicity at 2uM final concentration against transgenic Leishmania Mexicana promastigotes LmGT2 that are glucose transport deficient and complemented with the L. Mexicana glucose transporter 2. Activity is measured by DNA content using SYBR green in vitro
# Chain of Solute carrier family 2, facilitated glucose transporter member 1 (Homo sapiens) (P11166 whole entry): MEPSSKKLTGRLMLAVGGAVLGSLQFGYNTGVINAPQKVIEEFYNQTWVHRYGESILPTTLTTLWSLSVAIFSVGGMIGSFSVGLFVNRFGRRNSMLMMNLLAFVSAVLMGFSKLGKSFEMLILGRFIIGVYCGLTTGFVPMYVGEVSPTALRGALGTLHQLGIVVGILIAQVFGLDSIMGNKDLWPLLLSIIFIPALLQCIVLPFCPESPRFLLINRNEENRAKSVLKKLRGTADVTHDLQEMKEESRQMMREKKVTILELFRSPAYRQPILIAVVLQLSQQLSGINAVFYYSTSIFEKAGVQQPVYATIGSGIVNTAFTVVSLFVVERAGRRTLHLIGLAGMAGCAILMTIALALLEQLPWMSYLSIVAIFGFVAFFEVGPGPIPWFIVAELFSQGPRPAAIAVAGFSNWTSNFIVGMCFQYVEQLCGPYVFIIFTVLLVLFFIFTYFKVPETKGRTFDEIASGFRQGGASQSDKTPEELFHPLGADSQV
smiles,measurement,setting,value
CN1Cc2cc(NC(=O)/C=C/c3ccccc3Cl)ccc2C(C)(C)C1,inhibition,[1],10.7%
same,inhibition,[2],8.21%
same,inhibition,[3],6.98%
CCCCOc1cc(OC)c2ccccc2c1CCNCCCCNCCc1c(OCCCC)cc(OC)c2ccccc12,inhibition,[1],105%
same,inhibition,[2],106%
same,inhibition,[3],104%
CCc1cc2c3c(N)nc(N)nc3ccc2n1C(C)CC (stereo not drawn),inhibition,[1],85.2%
same,inhibition,[2],86.6%
same,inhibition,[3],80.3%
OC(CNCCc1ccccc1)Cn1c2ccc(Cl)cc2c2cc(Cl)ccc21 (stereo not drawn),inhibition,[1],-1.53%
same,inhibition,[2],-1.78%
same,inhibition,[3],-2.27%
CCN(CC)CCN(Cc1ccc(-c2ccc(C(F)(F)F)cc2)cc1)C(=O)CN1C(CCc2cccc(F)c2F)=NS(=O)(=O)c2ccccc21,inhibition,[1],-0.85%
same,inhibition,[2],-0.42%
same,inhibition,[3],-3.12%
CCOC(=O)c1c(CN2CCCC2)n(-c2ccccc2)c2cc(Br)c(O)cc12,inhibition,[1],17%
same,inhibition,[2],14%
same,inhibition,[3],16.7%
COc1ccc2nccc(CCC3(O)CCC(NCc4cc5c(cc4F)SCC(=O)N5)CC3)c2c1 (stereo not drawn),inhibition,[1],0.25%
same,inhibition,[2],2.45%
same,inhibition,[3],-2.7%
Cc1nc(-c2ccc(C#N)cc2)sc1C(=O)NCCCCN1CCC(c2ccc3c(c2OCCO)CCCC3)CC1,inhibition,[1],6.87%
same,inhibition,[2],6.02%
same,inhibition,[3],3.7%
COc1cc(N(Cc2ccccc2C)S(=O)(=O)Cc2ccccc2[N+](=O)[O-])c(OC)cc1Cl,inhibition,[1],3.26%
same,inhibition,[2],2.73%
same,inhibition,[3],3.39%
COc1ccc(C2(CNCC(O)c3cccc([N+](=O)[O-])c3)CCCC2)cc1OC (stereo not drawn),inhibition,[1],2.7%
same,inhibition,[2],4.72%
same,inhibition,[3],3.66%
CC(=O)c1cccc(NC(=O)c2ccc(Cl)c(S(=O)(=O)N3CCc4ccccc43)c2)c1,inhibition,[1],12.1%
same,inhibition,[2],11.9%
same,inhibition,[3],12%
FC(F)(F)c1ccc2[nH]c(-c3ccc(-c4ccc(CNCCN5CCNCC5)cc4)cc3)nc2c1,inhibition,[1],-1.44%
same,inhibition,[2],0.13%
same,inhibition,[3],-1.25%
CCc1ccc(CNCC(CCNc2cc(=O)c3ccccc3[nH]2)NCc2cc(Br)cc(Br)c2)o1 (stereo not drawn),inhibition,[1],-1.12%
same,inhibition,[2],1.71%
same,inhibition,[3],-0.33%
COc1cc(NCC(O)CNc2cc(Cl)nc3ccccc23)nc2ccccc12 (stereo not drawn),inhibition,[1],8.65%
same,inhibition,[2],8.28%
same,inhibition,[3],7%
CCOC(=O)NCC(=O)Nc1cccc(-c2cccc(-c3nc4cc(C(F)(F)F)ccc4[nH]3)c2)c1,inhibition,[1],1.41%
same,inhibition,[2],0.35%
same,inhibition,[3],5.34%
Cc1cc(NS(=O)(=O)c2cccc(C(C)N3CCC(N4CCCC4)CC3)c2)ccc1C(C)C (stereo not drawn),inhibition,[1],6.44%
same,inhibition,[2],5.82%
same,inhibition,[3],1.55%
CCCNCc1ccc(-c2ccc(CN(CCOC)C(=O)c3cnc(C)cn3)cc2)nc1,inhibition,[1],-0.38%
same,inhibition,[2],0.25%
same,inhibition,[3],0.24%
O=C(NCCCCN1CCN(c2cccc3c2CCCC3)CC1)c1ccc(NC(=O)c2ccc(Cl)cc2)cc1,inhibition,[1],3.35%
same,inhibition,[2],1.45%
same,inhibition,[3],1.92%
c1ccc2oc(-c3cc4ccncc4cc3OC3CCNCC3)cc2c1,inhibition,[1],-1.3%
same,inhibition,[2],-3.57%
same,inhibition,[3],-3.28%
Nc1nc(N)c2c(n1)CCC(c1ccccc1)C2 (stereo not drawn),inhibition,[1],2.39%
same,inhibition,[2],1.07%
same,inhibition,[3],1.39%
CC(=O)Nc1ncc(C(=O)Nc2cccc(-c3cccc(-c4nc5cc(C(F)(F)F)ccc5[nH]4)c3)c2)s1,inhibition,[1],-1.12%
same,inhibition,[2],0.35%
same,inhibition,[3],0.3%
COc1ccc2nccc([C@@H](O)CN3CCC(NC(=O)C(=Cc4ccc(C#N)cc4)c4ccc(-c5ccccc5)cc4)CC3)c2c1,inhibition,[1],1.28%
same,inhibition,[2],0.19%
same,inhibition,[3],-0.89%
Cc1cccc2nc(-c3cccc(-c4ccc(CNCCNC(=O)c5ccnn5C)cc4)c3)[nH]c12,inhibition,[1],-1.64%
same,inhibition,[2],0.67%
same,inhibition,[3],-2.92%
CCCCCCSc1nnc(COc2cccc3ccccc23)n1-c1ccc(OC)cc1,inhibition,[1],11%
same,inhibition,[2],12.1%
same,inhibition,[3],10.3%
CC1(C)CN(CCC2CCC(NC(=O)/C=C/c3ccc(F)cc3F)CC2)Cc2ccc(C#N)cc21 (stereo not drawn),inhibition,[1],2.36%
same,inhibition,[2],1.97%
same,inhibition,[3],-1.19%
Cc1cc(C)c(C)c(OCCCON2C(=N)N=C(N)NC2(C)C)c1C,inhibition,[1],1.55%
same,inhibition,[2],-0.22%
same,inhibition,[3],2.17%
COc1ccc(CCC(C)(C)NCC(O)c2cccc(C(F)(F)F)c2)cc1 (stereo not drawn),inhibition,[1],3.28%
same,inhibition,[2],3.58%
same,inhibition,[3],5.12%
Cc1cc(F)ccc1N(c1nc(-c2cc(Cl)ccc2Cl)cs1)C1CCNC1 (stereo not drawn),inhibition,[1],8.82%
same,inhibition,[2],7.41%
same,inhibition,[3],4.16%
COc1ccc2nccc(N(C)CC3(O)CCC(NCc4cc5c(cn4)OCCO5)CC3)c2n1 (stereo not drawn),inhibition,[1],1.51%
same,inhibition,[2],1.7%
same,inhibition,[3],1.71%
COc1ccc(NC(=O)/C=C/c2ccc(-c3ccc(-c4noc(C)n4)cc3)cc2)cc1OCCN(C)C,inhibition,[1],-0.19%
same,inhibition,[2],2.25%
same,inhibition,[3],0.27%
CC(=O)Nc1ccc(CN(Cc2ccc(OC(C)(C)C)cc2)Cc2ccc3c(c2)OCCO3)cc1,inhibition,[1],7.25%
same,inhibition,[2],3.27%
same,inhibition,[3],6.45%

# Reference: ChEMBL document CHEMBL3433997, “St. Jude Leishmania screening dataset” (2016)
